Whole data set: some 25,000 sequences, median “ln(normalized median fluorescence intensity)” near 7.1, cut for the highest 2% near 10. This is one part of a sample in which the highest values are shown more often than they occur.
Test system: PfSIP2 AP2 domain 1 (GST-tagged)
Assay: gcPBM binding intensity (ln(normalized median fluorescence intensity)); higher = stronger DNA binding
In short: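 Plasmodium falciparum DNA-binding domains carrying a GST tag were expressed in E. coli and applied for 1 h, at about 25 μg on average, to an Agilent 4 × 180k array. The array held primer-extended double-stranded 36-bp intergenic genomic probes together with negative controls, and binding took place in 1× PBS with 1% milk, 0.2 mg/ml BSA, 0.5% salmon testes DNA and 0.03% Triton X-100. An Alexa488 anti-GST antibody detected bound protein, and the array was scanned at 488 nm. Binding intensity is taken as the highest Masliner-normalised natural-log median intensity across replicate spots of either probe orientation.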

Sequence | gcPBM binding intensity (ln)
ACATATATGTATAATACACACACTAATATATAATTG [CACACA_site1966] | 7.15
ATAGTAATGCATAAATATATATTATATATATATATA [XGTACX_negctrl_site576] | 9.1
TTTTTTTTTTTTTGTTGTACCCATCATATATACATA [XGTACX_site4342] | 7.11
ATCTTTCAATAATTCACACATATATATATATATATA [CACACA_site4598] | 9.91
TGATTCTAACTTATGGTGCAACATTATGGACACCGT | 10.7
ATGTCATAAATGTACGCACACATACATAAACATATA [CACACA_site4530] | 7.33
ATTTTTTTCTTAGGAGTGCACTTATATTTATTTTAT | 11.2
TAATTAGCATAATACACATGCATACATTTATATATA [TGCATGCA_site542] | 7.01
ATAAATTCTATGTATACACACATATATAATATATAT [CACACA_site2689] | 7.26
TTTTTTTATATTATACGCACTAATATATATATATAT [XGTACX_negctrl_site40] | 8.94
TATAATTTATTAAGGGGTACATATATTTCATGATAA [XGTACX_site5141] | 7.19
GAATGTCTAATTTTGATGCACACTTTTGTGCAATTA [CACACA_site2902] | 8.6
TTACTTAAATATAAGTGTCCTCAAAAAAAAAAAAAA [XGTACX_site460] | 6.94
TTTTTTTTGATTTGTTTGCACTTATTTCCACAATAA | 8.23
TAAGAAATAAATAGTACACACATAGACACACGCACA [CACACA_site6821] | 8
ATATTTTATGTAAAGGTGCAAAACAACATTAAAAAA | 10.5
TATTTTTAGAAAATAAAGAAGGAGAATTGAAAATAT [CACACA_negctrl_site361] | 7.06
TAAAAATAATATTAATGTACATTACATATTAATATA [XGTACX_site1019] | 6.83
AAACAGAAGACATATACACACATACAAAAAAGTGCA [CACACA_site4699] | 7.62
ATTATTTTTTTTGAAGTGCAATATTATTTTTAATCA | 8.2
TATATATAGAAACACACACACACATATATATATATA [CACACA_site4116] | 9.25
CACCCACCCAGACACACACACACACCCCCACCCATA [CACACA_site367] | 7.6
TGAACACACGAGCACACACACACATCTATATTTATA [CACACA_site6607] | 7.22
TATCTTCATATATGGTGTACAGATTTTTTTTTTTTT [XGTACX_site5545] | 7.26
TTTTAACATATAAGTACACACATATAATCAATCATA [CACACA_site2325] | 7.25
AACATATTGGATTTAGTGCACATATATATCATAATA | 10.3
